Screening data deposited in PubChem by National Center for Advancing Translational Sciences (NCATS).
AmpC inh detg = inhibitors of E. coli AmpC beta-lactamase with detergent. P00811. AmpC hydrolysis of nitrocefin, absorbance 480 nm, 0.01% Triton. Potency, µM (doses to about 114 µM), without a hit: at the top dose activity change, negative = inhibition, hits mostly inhibitors. 370,000 compounds, 0.041% hits. AID 485294;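 note: 0% = no-compound wells and -100% = no-enzyme wells; nearly all actives have a fitted effect of over 25% in size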
Target sequence (P00811 whole entry, looked up): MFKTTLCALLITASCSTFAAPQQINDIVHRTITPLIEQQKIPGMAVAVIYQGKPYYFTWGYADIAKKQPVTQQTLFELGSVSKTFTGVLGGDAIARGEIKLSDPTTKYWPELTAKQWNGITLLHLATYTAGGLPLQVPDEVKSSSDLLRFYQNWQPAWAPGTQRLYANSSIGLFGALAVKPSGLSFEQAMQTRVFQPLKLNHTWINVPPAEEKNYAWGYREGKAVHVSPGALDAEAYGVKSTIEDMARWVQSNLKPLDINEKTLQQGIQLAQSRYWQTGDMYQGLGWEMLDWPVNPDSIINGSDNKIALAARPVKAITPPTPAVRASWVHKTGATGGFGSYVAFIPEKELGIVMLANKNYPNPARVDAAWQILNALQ
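AmpC (5.3 nM in the dispensed reagent) in 20 mM phosphate pH 7.0 with 0.01% (detergent screen) or 0.0001% Triton X-100 was preincubated with compounds for 15 min at room temperature. Nitrocefin was then added from an 800 uM solution, and hydrolysis was followed at 480 nm.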
AmpC no deterg = AmpC beta-lactamase inhibition without detergent; AID 485341; 330,000 compounds, 0.52% hits; Potency, µM (highest dose often 57.1 µM), without a hit: at the highest dose activity change, negative = inhibition, hits mostly inhibitors; AmpC nitrocefin hydrolysis, absorbance 480 nm, 0.0001% Triton; P00811;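 note: plate controls were no compound for no effect and no enzyme for full effect; nearly all actives have a fitted effect of over 20% in size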
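AmpC (5.3 nM in the dispensed reagent) in 20 mM phosphate pH 7.0 with 0.01% (detergent screen) or 0.0001% Triton X-100 was preincubated with compounds for 15 min at room temperature. Nitrocefin was then added from an 800 uM solution, and hydrolysis was followed at 480 nm.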
RE007 growth inh = less growth of the S. pombe RE007 Vpr strain; AID 651644; 360,000 compounds, 0.21% hits; Potency, µM (titrated, usually from 92.2 µM), for the others: at the top dose activity change, negative = less growth, most hits filed as inhibitors; S. pombe RE007 Vpr strain, BacTiter-Glo ATP luminescence, 24 h; active = well fitted falling curve with a large enough effect; inconclusive = small, poorly fitted or top-dose-only effect; inactive = no such curve, though single readings can be large or run the other way; note: % is set by controls: 0 for no effect and ±100 for the full control effect; nearly all actives have a fitted effect of over 50% in size
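Fission yeast RE007 carrying one integrated HIV-1 vpr copy, seeded at OD 0.01 in PMG+AL medium with 23 nL pinned compound. Grown 24 h at 30 degrees; viability read by BacTiter-Glo luminescence after 5 min.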
TbPYK inhibitor = T. brucei pyruvate kinase inhibition. 410,000 compounds, 0.12% hits. TbPYK enzyme, Kinase-Glo Plus ATP luminescence, 45 min. Q57TT1. Potency, µM (titrated, usually from 76.8 µM), for the others: at the highest dose activity, negative = inhibition, most hits filed as inhibitors; note: % is set by controls: 0 for no effect and ±100 for the full control effect; nearly all actives have a fitted effect of over 50% in size
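Luminescent Kinase-Glo Plus end-point after 45 min room-temperature reaction of T. brucei pyruvate kinase started with 130 uM ADP (final). Buffer TEA 50 mM pH 7.2 with KCl, MgCl2, BSA, Tween-20; titration-based qHTS with fitted concentration-effect curves.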
SARS PLP yeast = SARS-CoV PLP inhibition in yeast; 330,000 compounds, 0.19% hits; S. cerevisiae expressing SARS-CoV PLpro, growth rescue; AID 485353; Potency, µM (series often up to 32.9 µM), for inactives: at the top dose activity, positive = growth rescue, hits mostly activators; calls by dose curve; note: 0% is about no effect; nearly all actives have a fitted effect of over 55% in size
Sm TGR inh = blocks Schistosoma mansoni thioredoxin glutathione reductase | Q962Y6 | purified TGR, DTNB reduction, TNB absorbance 405 nm | Potency, µM (titrated, usually from 114 µM), inactives show at the highest dose activity change, negative = inhibition, hits mostly inhibitors | 360,000 compounds, 3% hits | AID 485364; note: % is set by controls: 0 for no effect and ±100 for the full control effect; nearly all actives have a fitted effect of over 60% in size
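TGR 20 nM + NADPH 100 uM (dispensed conc.), cpd preinc 15 min RT; start with NADPH (500 uM addition) then DTNB (15 mM addition). Kinetic TNB absorbance, 405 nm filter. Four-parameter Hill fit across titration.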
* = called active by the depositor; ? = inconclusive; · = no result given; ! = not active in a repeat; [ ] = dose if it differs, or a comment. Rows were chosen to be rich in hits. Some 3.3% of all compounds tested hit in one or more screens of this group. Unless noted, calls come from the whole dose curve; as a rule, active = well fitted curve in the direction sought with a large enough effect; inconclusive = small, poorly fitted or top-dose-only effect, or another doubt; inactive = no such curve, though single readings can be large; an effect the other way counts as inactive or inconclusive. Potency is the fitted concentration of half-maximal effect.

SMILES	AmpC inh detg	AmpC no deterg	RE007 growth inh	TbPYK inhibitor	SARS PLP yeast	Sm TGR inh
CCN(c1cccc(C)c1)S(=O)(=O)c1nnc(NC(=O)c2ccccc2Cl)s1	6.9%	·	·	5.5%	·	79.4µM*
CN(Cc1ccco1)c1ncnc2ccc(-c3ccoc3)cc12	-1.7%	4.4%	·	-16.5%	6.5%	20µM*
O=C(NN1C(=O)/C(=C/c2cc([N+](=O)[O-])ccc2O)SC1=S)c1ccccc1O	1.2%	-19.3%	·	·	-11.6%	35.5µM*
O=C(COC(=O)c1cc(-c2cccs2)nc2ccccc12)NCc1ccco1	-2.5%	-15.2%	-18.6%	-2.3%	-1.3%	39.8µM*
CCOc1ccccc1C1Nc2ccccc2-c2nnc(SCc3ccccc3)nc2O1 (stereo not given)	12.0%	·	·	-2.1%	·	1.6%
NC(=O)CSc1nnc(-c2cnccn2)n1Cc1ccco1	-0.2%	0.3%	23.0%	1.1%	3.1%	?
Cc1cc(C)c2ccc(N)nc2c1O	-3.7%	-28.2%	27.5%	1.3%	-4.8%	-13.2%
Cc1cc(NS(=O)(=O)c2ccc(NC(=O)c3cnc4sccn4c3=O)cc2)nc(C)n1	1.8%	-32.1%	6.1%	-6.7%	0.1%	1.0%
Cc1ccccc1Nc1nc(N)nc(COC(=O)c2c(C)noc2C)n1	·	-15.6%	12.3%	15.7%	0.2%	·
NC(CO)C(=O)NNCc1ccc(O)c(O)c1O (stereo not given)	?	-27.2%	6.8%	-6.3%	?	0.316µM*
CN(C)CCOc1ccccc1Cc1ccccc1 (tested in a mixture with another compound)	·	·	·	-2.5%	·	·
O=C(c1ccccc1)[C@@H]1[C@@H]2C(=O)N(c3ccc(F)cc3)C(=O)[C@@H]2C2CCCN21 (stereo not given in full)	-5.8%	-16.0%	-12.6%	?	-2.6%	?
Fc1ccc(NC(=S)Nc2cccc(Cl)c2)cc1	2.0%	-16.5%	-18.8%	-3.4%	-29.2%	?
COc1ccc(/C(O)=C2/C(=O)C(=O)N(CCN(C)C)C2c2ccccn2)cc1OC (stereo not given)	2.3%	-2.3%	34.8%	-3.8%	2.3%	12.6µM*
COc1ccc(NC(=O)Cn2nc(Cc3cccnc3)c3ccccc3c2=O)cc1OC	?	2.82µM*	12.3%	0.0%	0.7%	0.6%
Cc1ccc(-c2noc(CN(C3CCCCC3)S(=O)(=O)c3ccc(F)cc3)n2)cc1	18.0%	·	·	4.1%	·	7.7%
Cc1ccc2nc(N3C(=O)C(O)=C(C(=O)c4ccco4)C3c3ccc(C)o3)sc2c1 (stereo not given)	5.3%	-47.5%	-3.0%	-16.9%	-16.7%	31.6µM*
CC(=O)c1cccc(NC(=O)c2ccc([N+](=O)[O-])o2)c1	·	·	-5.8%	-1.2%	·	·
C=CC(=O)Nc1sc2c(c1C(N)=O)CCCC2	?	-15.9%	-2.3%	7.2%	0.8%	39.8µM*
CCOC(=O)c1cc(CC)sc1N1C(=O)CC(Sc2ncccc2C(=O)O)C1=O (stereo not given)	?	-17.1%	3.1%	-9.0%	0.1%	25.1µM*
O=c1cc(CSc2nnc3ccccn23)c2c(ccc3ccccc32)o1	-10.3%	-41.3%	2.7%	-10.6%	-5.9%	44.7µM*
CCOC(=O)c1cc(S(=O)(=O)Nc2ccc(C)cc2Cl)[nH]n1	21.0%	·	·	-1.1%	·	2.1%
CCn1c(C(c2ccccc2)c2ccccc2)n[nH]c1=S	?	-30.8%	8.8%	8.91µM*	1.6%	-17.5%
CC(C)(C)c1cnnn1-c1ccc(C=O)cc1	?	-16.7%	-14.7%	-2.0%	4.1%	-4.8%
CC(=O)N1c2nc(-c3ccco3)nn2C2(CCCCC2)[C@@H]2CCCC[C@@H]21	14.7%	·	·	-1.8%	·	?
SMILES	AmpC inh detg	AmpC no deterg	RE007 growth inh	TbPYK inhibitor	SARS PLP yeast	Sm TGR inh
Oc1ccc(C(c2nnnn2C2CCCC2)N2CCc3ccccc3C2)cc1 (stereo not given)	2.7%	-44.7%	-8.5%	-3.3%	-2.7%	3.16µM*
Cc1ccc(C)c(Cn2c(=O)n(-c3ccc(CC(=O)NCc4ccco4)cc3)c(=O)c3sccc32)c1	?	11.2µM*	-5.6%	7.6%	2.3%	-19.1%
CCOc1cccc(C2C(C(=O)c3ccc(C)o3)=C(O)C(=O)N2CCCn2ccnc2)c1 (stereo not given)	0.1%	-10.8%	-10.7%	4.5%	2.7%	?
O=C(CN1CCN(S(=O)(=O)c2cc(Cl)ccc2Cl)CC1)Nc1cccc(F)c1	-4.0%	·	·	0.1%	·	?
O=C(NC(=S)Nc1ccc(S(=O)(=O)N2CCCC2)cc1)c1cccs1	3.1%	-41.8%	0.8%	-9.1%	18.2%	17.8µM*
O=C(C1COc2ccccc2O1)N(Cc1cccnc1)c1nc2ccc(Cl)cc2s1 (stereo not given)	-2.3%	·	·	-10.4%	·	0.2%
Cc1ccc(NC(=O)COc2ccc(C(=O)c3ccccc3)cc2)c(O)c1	1.4%	15.8µM*	-3.9%	1.6%	-2.3%	-12.1%
CC(C)(C)c1cc(NCCCn2ccnc2)n2ncc(-c3ccc(Cl)cc3)c2n1	-6.2%	55.7%	22.4µM*	-2.9%	-20.0%	-5.2%
CC(C)CNC(=O)COC(=O)c1c2c(nc3ccccc13)/C(=C\c1cccs1)CC2	·	·	4.9%	-8.3%	·	·
O=C(Nc1ccccc1)c1cccc(S(=O)(=O)Nc2cccc(F)c2)c1	2.3%	·	·	1.6%	·	12.1%
CCOC(=O)C1CCCN(C(=O)Cn2sc3nc(C)cc(C)c3c2=O)C1 (stereo not given)	44.7µM*	14.1µM*	?	?	-14.3%	?
NS(=O)(=O)c1ccc(CCNC(=O)c2ccc[nH]c2=S)cc1	-9.6%	-19.2%	8.91µM*	0.5%	-13.0%	-3.5%
COc1ccc2[nH]c(C)c(C(=O)CN(C)CC3OCCO3)c2c1	-8.2%	-9.0%	-15.9%	-12.8%	0.0%	25.1µM*
Cc1c(NC(=O)N2CCCCCC2)c(=O)n(-c2ccccc2)n1C	?	-17.4%	?	1.1%	6.4%	-19.7%
CCCN(c1ccccc1CC)S(=O)(=O)c1ccc2c(c1)CC(C)N2C(=O)C1CC1 (stereo not given)	3.9%	·	·	0.7%	·	4.1%
Cc1ccc(C)c(NC(=O)CSc2ncc3c(n2)-c2ccc(Cl)cc2N(C)S3(=O)=O)c1	-7.7%	·	·	-7.6%	·	-1.1%
C[C@H](OC(=O)c1[nH]cnc1C(=O)N1CCN(C(=O)OC(C)(C)C)CC1)c1ccccc1	·	70.0%	-4.5%	0.7%	-3.9%	·
Cc1cc(Nc2cccc(C(F)(F)F)c2)nc2ccc(NC(=O)c3cncc(Br)c3)cc12	19.2%	·	·	-4.6%	·	5.0%
CN1CCC(=C2c3ccccc3CC(=O)c3sccc32)CC1	-3.1%	-4.4%	-4.5%	1.9%	-2.2%	50.1µM*!
